# The panel holds about 79,000 compounds, 15% with a hit somewhere; the sample as a whole holds those more often. Values without a mark were called inactive. Activity calls are given as the source filed them. Cut-off read from the data, not from the text of the source: active = growth inhibition above about 70%; inactive = the rest.
# What was measured:
# [1] = NCI Yeast Anticancer Drug Screen. Data for the rad14 strain (AID 159);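 note: 0% = growth of vehicle-treated control cultures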; details: S. cerevisiae rad14 strain growth inhibition, hits give high values
# Method in brief: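 Yeast cells carrying a defined DNA-repair defect were exposed to compounds, and growth inhibition was calculated relative to vehicle-treated control cultures.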
# [2] = NCI Yeast Anticancer Drug Screen. Data for the CLN2oe strain (AID 163);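 note: 0% = growth of vehicle-only control cultures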; details: S. cerevisiae CLN2oe strain, hits give high values
# Method in brief: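 Compound-treated yeast; growth vs vehicle ctrl = % inhibition. Genetically altered strain (cell-cycle control).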
# [3] = NCI Yeast Anticancer Drug Screen. Data for the cln2 rad14 strain (AID 165);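 note: 0% = growth equal to vehicle treated cultures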; details: S. cerevisiae cln2 rad14 strain, hits give high values
# Method in brief: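 Growth inhibition, relative to vehicle-treated controls, is the read-out. The test organism is a yeast strain with defined genetic alterations, cln2 rad14.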
# [4] = NCI Yeast Anticancer Drug Screen. Data for the bub3 strain (AID 167); details: S. cerevisiae bub3 mutant strain, hits give high values
# Method in brief: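 Compounds were applied to a genetically altered yeast strain carrying a cell-cycle control defect. Growth inhibition was scored against vehicle-treated controls.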
# [5] = NCI Yeast Anticancer Drug Screen. Data for the wt2 strain (AID 169);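 note: 0% = growth of vehicle-treated yeast cultures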; details: S. cerevisiae wt2 strain growth inhibition, hits give high values
# Method in brief: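 Compound exposure of yeast; growth compared with vehicle controls; inhibition reported.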
# [6] = NCI Yeast Anticancer Drug Screen. Data for the sgs1 strain (AID 173);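 note: 0% = growth of vehicle-only control cultures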; details: S. cerevisiae sgs1 mutant, hits give high values
# Method in brief: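 Compounds applied to genetically altered yeast; growth compared with vehicle-treated cultures to give % inhibition.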
# [7] = NCI Yeast Anticancer Drug Screen. Data for the mlh1 rad18 strain (AID 175); details: S. cerevisiae mlh1 rad18 strain growth inhibition, hits give high values
# Method in brief: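 Cells of a genetically altered yeast strain, deficient in DNA damage repair, were treated with compound. Their growth was then compared with that of vehicle-treated cultures to give inhibition.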
# [8] = NCI Yeast Anticancer Drug Screen. Data for the rad18 strain (AID 177); details: S. cerevisiae rad18 mutant growth inhibition, hits give high values
# Method in brief: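 Compounds are applied to a repair-deficient yeast strain, and growth is compared with that of vehicle-treated cultures to give percent inhibition.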
# [9] = NCI Yeast Anticancer Drug Screen. Data for the wt1 strain (AID 149);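 note: 0% = growth of vehicle-treated wt1 cultures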; details: S. cerevisiae wt1 strain (SPY 50644) growth inhibition, hits give high values
# Method in brief: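 Yeast wt1 strain exposed to compounds; growth inhibition measured relative to vehicle-treated controls.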
# [10] = NCI Yeast Anticancer Drug Screen. Data for the rad50EPP+ strain (AID 151);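 note: 0% = growth of vehicle-treated control cultures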; details: S. cerevisiae rad50 mutant strain, hits give high values
# Method in brief: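 rad50EPP+ yeast treated with test compounds. Readout: growth vs vehicle control.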
# [11] = NCI Yeast Anticancer Drug Screen. Data for the mgt1 strain (AID 153); details: S. cerevisiae mgt1 mutant growth inhibition, hits give high values
# Method in brief: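 Growth inhibition relative to vehicle controls was scored for the mgt1 yeast strain after compound exposure.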
# [12] = NCI Yeast Anticancer Drug Screen. Data for the rad50 strain (AID 155);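 note: 0% = growth of vehicle-only cultures of the same strain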; details: S. cerevisiae rad50 strain growth inhibition, hits give high values
# Method in brief: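 Yeast carrying a defined DNA repair defect were exposed to test compounds, and growth was compared with vehicle-treated controls to give percent inhibition.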
# [13] = NCI Yeast Anticancer Drug Screen. Data for the mec2-1 strain (AID 157); details: S. cerevisiae mec2-1 strain, hits give high values
# Method in brief: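 Growth inhibition is read against vehicle-treated controls after compound exposure of the mec2-1 yeast strain, which is defective in DNA damage repair or cell cycle control.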
# [14] = NCI Yeast Anticancer Drug Screen. Data for the sgs1 mgt1 strain (AID 161);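 note: 0% = growth of cultures given vehicle only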; details: S. cerevisiae sgs1 mgt1 strain, hits give high values
# Method in brief: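 Compounds are added to genetically altered yeast, and growth is compared with cultures given vehicle alone to give percent inhibition.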
# [15] = at 5.0 µM (retest, dose inferred, filed as 0.5)
# [16] = at 50.0 µM (retest, dose inferred, filed as 5.0)
smiles,measurement,setting,value
Cc1[nH]nc(C(F)(F)F)c1N=NN(C)C,growth inhibition,[1]; at 100.0 µM,99% (active)
same,growth inhibition,[2]; at 1.2 µM,-1%
same,growth inhibition,[2]; at 3.7 µM,8%
same,growth inhibition,[2]; at 11.0 µM,51%
same,growth inhibition,[2]; at 33.0 µM,99% (active)
same,growth inhibition,[2]; at 100.0 µM,99% (active)
same,growth inhibition,[3]; [15],81% (active)
same,growth inhibition,[3]; [16],99% (active)
same,growth inhibition,[3]; at 50.0 µM,99.1% (active)
same,growth inhibition,[4]; at 1.2 µM,-10%
same,growth inhibition,[4]; at 3.7 µM,-8%
same,growth inhibition,[4]; [15],30%
same,growth inhibition,[4]; at 11.0 µM,45%
same,growth inhibition,[4]; at 33.0 µM,98% (active)
same,growth inhibition,[4]; [16],98% (active)
same,growth inhibition,[4]; at 50.0 µM,99.5% (active)
same,growth inhibition,[4]; at 100.0 µM,98% (active)
same,growth inhibition,[5]; at 1.2 µM,-1%
same,growth inhibition,[5]; at 3.7 µM,49%
same,growth inhibition,[5]; at 11.0 µM,51%
same,growth inhibition,[5]; at 33.0 µM,99% (active)
same,growth inhibition,[5]; at 100.0 µM,99% (active)
same,growth inhibition,[6]; at 1.2 µM,12%
same,growth inhibition,[6]; at 3.7 µM,48%
same,growth inhibition,[6]; at 11.0 µM,75% (active)
same,growth inhibition,[6]; at 33.0 µM,99% (active)
same,growth inhibition,[6]; at 100.0 µM,99% (active)
same,growth inhibition,[7]; [15],25%
same,growth inhibition,[7]; [16],98% (active)
same,growth inhibition,[7]; at 50.0 µM,91.1% (active)
same,growth inhibition,[8]; at 1.2 µM,10%
same,growth inhibition,[8]; at 3.7 µM,47%
same,growth inhibition,[8]; at 11.0 µM,79% (active)
same,growth inhibition,[8]; at 33.0 µM,99% (active)
same,growth inhibition,[8]; at 100.0 µM,99% (active)
CN(C)CCC(=O)c1c[nH]c2ccccc12,growth inhibition,[9]; at 1.2 µM,-18%
same,growth inhibition,[9]; at 3.7 µM,-7%
same,growth inhibition,[9]; at 11.0 µM,-7%
same,growth inhibition,[9]; at 33.0 µM,-19%
same,growth inhibition,[9]; at 100.0 µM,18%
same,growth inhibition,[10]; at 1.2 µM,-17%
same,growth inhibition,[10]; at 3.7 µM,24%
same,growth inhibition,[10]; at 11.0 µM,16%
same,growth inhibition,[10]; at 33.0 µM,39%
same,growth inhibition,[10]; at 100.0 µM,54%
same,growth inhibition,[11]; at 1.2 µM,-38%
same,growth inhibition,[11]; at 3.7 µM,-10%
same,growth inhibition,[11]; at 11.0 µM,-39%
same,growth inhibition,[11]; at 33.0 µM,-16%
same,growth inhibition,[11]; at 100.0 µM,18%
same,growth inhibition,[12]; at 1.2 µM,-21%
same,growth inhibition,[12]; at 3.7 µM,-17%
same,growth inhibition,[12]; [15],82% (active)
same,growth inhibition,[12]; at 11.0 µM,-26%
same,growth inhibition,[12]; at 33.0 µM,5%
same,growth inhibition,[12]; [16],98% (active)
same,growth inhibition,[12]; at 50.0 µM,73.5% (active)
same,growth inhibition,[12]; at 100.0 µM,49%
same,growth inhibition,[13]; at 1.2 µM,-41%
same,growth inhibition,[13]; at 3.7 µM,-35%
same,growth inhibition,[13]; [15],67%
same,growth inhibition,[13]; at 11.0 µM,-24%
same,growth inhibition,[13]; at 33.0 µM,-8%
same,growth inhibition,[13]; [16],98% (active)
same,growth inhibition,[13]; at 50.0 µM,37.7%
same,growth inhibition,[13]; at 100.0 µM,64%
same,growth inhibition,[14]; [15],15%
same,growth inhibition,[14]; [16],57%
same,growth inhibition,[14]; at 50.0 µM,63%
same,growth inhibition,[2]; at 1.2 µM,-11%
same,growth inhibition,[2]; at 3.7 µM,-14%
same,growth inhibition,[2]; at 11.0 µM,-14%
same,growth inhibition,[2]; at 33.0 µM,-6%
same,growth inhibition,[2]; at 100.0 µM,8%
same,growth inhibition,[4]; at 1.2 µM,-23%
same,growth inhibition,[4]; at 3.7 µM,-29%
same,growth inhibition,[4]; [15],22%
same,growth inhibition,[4]; at 11.0 µM,-36%
same,growth inhibition,[4]; at 33.0 µM,-35%
same,growth inhibition,[4]; [16],51%
same,growth inhibition,[4]; at 50.0 µM,64.9%
same,growth inhibition,[4]; at 100.0 µM,37%
same,growth inhibition,[5]; at 1.2 µM,-19%
same,growth inhibition,[5]; at 3.7 µM,-46%
same,growth inhibition,[5]; at 11.0 µM,-19%
same,growth inhibition,[5]; at 33.0 µM,-14%
same,growth inhibition,[5]; at 100.0 µM,25%
same,growth inhibition,[6]; at 1.2 µM,-42%
same,growth inhibition,[6]; at 3.7 µM,-33%
same,growth inhibition,[6]; at 11.0 µM,-34%
same,growth inhibition,[6]; at 33.0 µM,14%
same,growth inhibition,[6]; at 100.0 µM,54%
same,growth inhibition,[8]; at 1.2 µM,-55%
same,growth inhibition,[8]; at 3.7 µM,-62%
same,growth inhibition,[8]; at 11.0 µM,-47%
same,growth inhibition,[8]; at 33.0 µM,8%
same,growth inhibition,[8]; at 100.0 µM,57%
O=S(=O)(Oc1c(Cl)cc(Cl)cc1Cl)c1ccccc1,growth inhibition,[9]; at 1.2 µM,-4%
same,growth inhibition,[9]; at 3.7 µM,-7%
same,growth inhibition,[9]; at 11.0 µM,-9%
same,growth inhibition,[9]; at 33.0 µM,-11%
same,growth inhibition,[9]; at 100.0 µM,-5%
same,growth inhibition,[10]; at 1.2 µM,8%
same,growth inhibition,[10]; at 3.7 µM,23%
same,growth inhibition,[10]; at 11.0 µM,37%
same,growth inhibition,[10]; at 33.0 µM,71% (active)
same,growth inhibition,[10]; at 100.0 µM,89% (active)
same,growth inhibition,[11]; at 1.2 µM,-3%
same,growth inhibition,[11]; at 3.7 µM,-5%
same,growth inhibition,[11]; at 11.0 µM,-2%
same,growth inhibition,[11]; at 33.0 µM,9%
same,growth inhibition,[11]; at 100.0 µM,30%
same,growth inhibition,[12]; at 1.2 µM,0%
same,growth inhibition,[12]; at 3.7 µM,3%
same,growth inhibition,[12]; [15],8%
same,growth inhibition,[12]; at 11.0 µM,10%
same,growth inhibition,[12]; at 33.0 µM,14%
same,growth inhibition,[12]; [16],12%
same,growth inhibition,[12]; at 50.0 µM,10.2%
same,growth inhibition,[12]; at 100.0 µM,14%
same,growth inhibition,[1]; at 1.2 µM,0%
same,growth inhibition,[1]; at 3.7 µM,0%
same,growth inhibition,[1]; at 11.0 µM,8%
same,growth inhibition,[1]; at 33.0 µM,11%
same,growth inhibition,[1]; at 100.0 µM,12%
same,growth inhibition,[14]; [15],2%
same,growth inhibition,[14]; [16],47%
same,growth inhibition,[14]; at 50.0 µM,66.3%
same,growth inhibition,[2]; at 1.2 µM,-1%
same,growth inhibition,[2]; at 3.7 µM,-4%
same,growth inhibition,[2]; at 11.0 µM,-14%
same,growth inhibition,[2]; at 33.0 µM,-14%
same,growth inhibition,[2]; at 100.0 µM,-8%
same,growth inhibition,[3]; [15],-18%
same,growth inhibition,[3]; [16],20%
same,growth inhibition,[3]; at 50.0 µM,-33.5%
same,growth inhibition,[4]; at 1.2 µM,-1%
same,growth inhibition,[4]; at 3.7 µM,-4%
same,growth inhibition,[4]; [15],0%
same,growth inhibition,[4]; at 11.0 µM,-2%
same,growth inhibition,[4]; at 33.0 µM,0%
same,growth inhibition,[4]; [16],-8%
same,growth inhibition,[4]; at 50.0 µM,55.4%
same,growth inhibition,[4]; at 100.0 µM,14%
same,growth inhibition,[5]; at 1.2 µM,-1%
same,growth inhibition,[5]; at 3.7 µM,-4%
same,growth inhibition,[5]; at 11.0 µM,-7%
same,growth inhibition,[5]; at 33.0 µM,-2%
same,growth inhibition,[5]; at 100.0 µM,10%
same,growth inhibition,[6]; at 1.2 µM,-3%
same,growth inhibition,[6]; at 3.7 µM,-1%
same,growth inhibition,[6]; at 11.0 µM,11%
same,growth inhibition,[6]; at 33.0 µM,22%
same,growth inhibition,[6]; at 100.0 µM,11%
same,growth inhibition,[7]; [15],-7%
same,growth inhibition,[7]; [16],56%
same,growth inhibition,[7]; at 50.0 µM,63.6%

# Source: PubChem BioAssay (NCI)
